KLF5 inh: KLF5 expression inhibitors, primary screen, DLD-1 cells, luminescence | inhibition, % at 5 µM | DLD-1 KLF5 promoter-luciferase reporter | AID 1700, 2009 | actives 0.23% (n = 290,000);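 active means inhibition above a per-plate limit of that plate's mean compound inhibition plus 3 SD, cut at about 60% in these data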;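 further: higher means less KLF5 promoter-driven luciferase light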
BaF3 tox: parental Ba/F3 cell viability inhibition, counter-screen for JAK2V617F inhibitor project, murine pro-B, CellTiter-Glo luminescence; CellTiter-Glo ATP luminescence; AID 1486, 2009; actives 1.1% (n = 220,000); inhibition, % at 5.6 µM;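 active means inhibition above a per-campaign cutoff, the mean inhibition of all tested compounds plus 3 SD, cut at about 27% in these data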
APP transl inh: inhibitors of APP translation via 5'UTR reporter, primary screen, APP 5'UTR luciferase, SH-SY5Y cells; SH-SY5Y APP 5'UTR-luciferase reporter, luminescence; inhibition, % at 2 µM; actives 0.82% (n = 190,000); AID 1285, 2008;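 active means inhibition above a set limit, derived from the sample mean plus 3 SD, cut at about 45% in these data; inconclusive means one replicate passes the limit while the other fails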
IEC-6 cytotox: cytotoxicity in IEC-6 intestinal epithelial cells, primary screen, cytotoxicity control for KLF5 inhibitor project, cell-based, luminescence. AID 1825, 2009. inhibition, % at 5 µM. IEC-6 cytotoxicity, luminescence viability. actives 0.78% (n = 290,000); in the data active means inhibition above about 22%
aSyn UTR inh: MLPCN primary screen, SNCA 5' untranslated region | alpha-synuclein 5'UTR reporter, inhibitor activity | inhibition, % (tested at 7.5 µM) | actives 0.82% (n = 300,000); in the data active means inhibition above about 60%; inconclusive means no clear call, values can overlap the other calls;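 further: H4 neuroglioblastoma cells stably carrying SNCA 5'UTR luciferase fusion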
Ba/F3 V617F tox: reduced viability of JAK2V617F-dependent Ba/F3 cells, primary screen, JAK2V617F inhibitor project, cell-based, Ba/F3 EpoR-JAK2V617F, luminescence. ATP luminescence. inhibition, % at 5.6 µM. AID 1446, 2008. actives 1.1% (n = 220,000);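 active means inhibition above the campaign mean plus 3 SD over all tested compounds, cut at about 24% in these data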;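 further: cytokine-independent growth of Ba/F3 cells driven by EpoR plus mutant JAK2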
BaF3 tox 2: parental Ba/F3 cell viability inhibition, counter-screen for JAK2V617F inhibitor project, murine pro-B, CellTiter-Glo luminescence; inhibition, % at 5.6 µM; cells kept alive by added IL-3; shares compounds with Ba/F3 V617F tox; actives 31% (n = 580);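 active means cell growth inhibition above the hit limit set in the earlier mutant JAK2 cell screen, cut at about 27% in these data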
JAK2V617F conf: viability loss in Ba/F3 EpoR-JAK2V617F cells, confirmation, JAK2V617F inhibitor project, cell-based, luminescence, triplicate. shares compounds with Ba/F3 V617F tox. CellTiter-Glo luminescence. inhibition, % at 5.6 µM. actives 66% (n = 580). AID 1521, 2009;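 active means mean inhibition above the hit cutoff derived in the earlier primary screen, cut at about 25% in these data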;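 further: higher means lower luminescence from reduced cell ATP and viability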
Large screens that a line does not name were inactive (follow-up assays come after a bar, where shown). A selection: hits, their analogues and other compounds. The true share with any hit is near 2.1%.

CCCC(=O)Nc1ccc(Cl)c(NC(=O)c2cccnc2)c1	Ba/F3 V617F tox 60 | BaF3 tox 2 inactive | JAK2V617F conf inactive
CSc1ccc(/C=C(/NC(=O)c2ccco2)C(=O)N2CCCCC2)cc1	none (no result: BaF3 tox, APP transl inh, Ba/F3 V617F tox)
COc1cc(C(=O)NC(C)Cc2ccccn2)ccc1OC1CCN(C(C)=O)CC1 (configuration not stated)	none (no result: BaF3 tox, APP transl inh, Ba/F3 V617F tox)
O=C(CCOc1ccccc1)N1CCN(c2ccc(O)cc2)CC1	Ba/F3 V617F tox 25 (no result: APP transl inh) | BaF3 tox 2 inactive | JAK2V617F conf inactive
COc1cc(/C=C2\COC/C(=C\c3ccc(O)c(OC)c3)C2=O)ccc1O	aSyn UTR inh 103, Ba/F3 V617F tox 25 (no result: APP transl inh) | BaF3 tox 2 inactive | JAK2V617F conf 91
COc1ccc(CNC(=O)CCS(=O)(=O)c2cc3c(cc2Cl)NC(=O)CO3)cc1	none (no result: BaF3 tox, APP transl inh, Ba/F3 V617F tox)
Clc1ccc(-n2nnnc2Sc2ncnc3sccc23)cc1	APP transl inh 92, Ba/F3 V617F tox 26 | BaF3 tox 2 inactive | JAK2V617F conf 88
COc1ccc(-n2nnnc2S(=O)(=O)CC(=O)N2CCCCC2)cc1	Ba/F3 V617F tox 26.9 (no result: aSyn UTR inh) | BaF3 tox 2 inactive | JAK2V617F conf 87.9
Cc1ccc(NC(=O)C2C3CCC(O3)C2C(=O)O)cc1Cl (configuration not stated)	none (no result: BaF3 tox, APP transl inh, Ba/F3 V617F tox)
C=CCNC(=S)NNC(=O)c1cccn(Cc2ccc(Cl)cc2Cl)c1=O	Ba/F3 V617F tox 29.5 | BaF3 tox 2 inactive | JAK2V617F conf inactive
CC1(C)Cc2nc3sc4c(SCC(=O)NCc5ccco5)ncnc4c3cc2CO1	Ba/F3 V617F tox 71.6 (no result: aSyn UTR inh) | BaF3 tox 2 61.8 | JAK2V617F conf 89.5
NC(N)=Nc1nc(-c2ccccc2)c2ccccc2n1	none
CCOc1ccccc1NC(=O)NNS(=O)(=O)c1cc(OC)ccc1OC	none (no result: BaF3 tox, APP transl inh, Ba/F3 V617F tox)
CCOc1ccc(C(=O)N(Cc2ccc(OC)cc2)Cc2cc3cc(OC)ccc3[nH]c2=O)cc1	Ba/F3 V617F tox 46 | BaF3 tox 2 inactive | JAK2V617F conf inactive
Cc1cccc(NS(=O)(=O)c2ccc(C(=O)N3CCCCCC3)cc2)c1C	none (no result: KLF5 inh, BaF3 tox, APP transl inh, IEC-6 cytotox, Ba/F3 V617F tox)
CCOC(=O)c1c(C)sc2c1N(C(=O)CCl)c1cc(Cl)ccc1S2	Ba/F3 V617F tox 28 | BaF3 tox 2 58 | JAK2V617F conf 99
Cc1cc(NC(=O)c2cc(-c3ccc(C)c(C)c3)nc3ccccc23)no1	Ba/F3 V617F tox 63 | BaF3 tox 2 inactive | JAK2V617F conf inactive
Cc1ccc(S(=O)(=O)NCc2ccc(C(=O)N(C)CCC#N)cc2)cc1	Ba/F3 V617F tox 92.8 (no result: APP transl inh) | BaF3 tox 2 inactive | JAK2V617F conf inactive
OC1(c2ccc(OC(F)F)cc2)CSC(=Nc2cccnc2)N1C1CC1 (configuration not stated)	Ba/F3 V617F tox 29 | BaF3 tox 2 inactive | JAK2V617F conf 31
COc1ccc(S(=O)(=O)N2CCc3ccccc32)cc1C(=O)N1CCOCC1	none (no result: KLF5 inh, BaF3 tox, APP transl inh, IEC-6 cytotox, Ba/F3 V617F tox)
COc1cc(/C=C2/CC/C(=C/c3ccc(O)c(OC)c3)C2=O)ccc1O	none (no result: APP transl inh)
O=C(O[C@@H]1OC2COC(=O)c3cc(O)c(O)c(O)c3-c3c(cc(O)c(O)c3O)C(=O)O[C@@H]([C@H]1O)[C@@H]2O)c1cc(O)c(O)c(O)c1	Ba/F3 V617F tox 47.9 | BaF3 tox 2 inactive | JAK2V617F conf inactive
O=c1[nH][nH]cc1C=Nc1cc(Cl)ccc1O	none
CC(=O)c1ccc(NC(=S)N(CCCN(C)C)Cc2ccccc2)cc1	none (no result: APP transl inh)
CCCOc1ccccc1C1C(C(=O)OC)=CN(C(C)C)C=C1C(=O)OC	none
CC(C)(C)/C(O)=C/c1nc2cc(Cl)ccc2oc1=O	Ba/F3 V617F tox 36.9 (no result: APP transl inh) | BaF3 tox 2 inactive | JAK2V617F conf 78.3
O=C(Cc1ccc(Cl)cc1)NCCc1c[nH]c2ccccc12	none (no result: BaF3 tox, APP transl inh, Ba/F3 V617F tox)
COC(=O)c1sc2ccccc2c1NC(=O)c1ccc(S(=O)(=O)N2CC(C)CC(C)C2)cc1 (configuration not stated)	none
CC(Sc1ncc(C(F)(F)F)cc1Cl)C(=O)NC(N)=O (configuration not stated)	Ba/F3 V617F tox 39 | BaF3 tox 2 inactive | JAK2V617F conf inactive
COc1ccc(CCN2CC(C(=O)N(C)Cc3ccc(C)o3)CCC2=O)cc1 (configuration not stated)	none (no result: BaF3 tox, APP transl inh, Ba/F3 V617F tox)
COC(=O)c1cccc(NC(=O)CN2CCc3ccccc3C2)c1	none (no result: BaF3 tox, APP transl inh, Ba/F3 V617F tox)
CC(C)OC(=O)/C(C#N)=C/c1cn(C)c2ccccc12	none (no result: APP transl inh)
Cc1cc(/C=c2\sc3nc4ccccc4n3c2=O)c(C)n1-c1ccc(C(=O)O)cc1	none
CCOC(=O)c1cnc2ccc(OCC)cc2c1NCc1ccccc1	Ba/F3 V617F tox 24 | BaF3 tox 2 inactive | JAK2V617F conf 31
COc1ccc2[nH]c(C(=O)NCc3ccccc3)c(C)c2c1	none (no result: BaF3 tox, APP transl inh, Ba/F3 V617F tox)
Cc1ccc(C23CC4CC(CC(CC(=O)N5CCOCC5)(C4)C2)C3)cc1	Ba/F3 V617F tox 97 | BaF3 tox 2 inactive | JAK2V617F conf inactive
COC(=O)c1ccc(NC(=O)C(C)Oc2ccccc2)cc1 (configuration not stated)	Ba/F3 V617F tox 26 | BaF3 tox 2 inactive | JAK2V617F conf inactive
COc1cccc(N2CCN(c3ncnc4c3[nH]c3ccccc34)CC2C)c1 (configuration not stated)	none
Clc1ccc2nc(-c3ccc4c(c3)OCO4)cn2c1	none
COc1ccc(OC)c(NC(=O)CSc2ccc3nnc(-c4ccccn4)n3n2)c1	none (no result: BaF3 tox, APP transl inh, Ba/F3 V617F tox)
CC(=O)C1=C(c2ccc(Br)cc2)C(=O)c2ccccc2C1=O	APP transl inh 68, Ba/F3 V617F tox 26 | BaF3 tox 2 105 | JAK2V617F conf 98
Nc1ccc(S(=O)(=O)Nc2nc3ccccc3o2)cc1	none (no result: BaF3 tox, APP transl inh, Ba/F3 V617F tox)
CC(=O)n1cc(N(C(=O)CCl)c2ccc([N+](=O)[O-])cc2)c2ccccc21	Ba/F3 V617F tox 63 (no result: APP transl inh) | BaF3 tox 2 46 | JAK2V617F conf 100
Cc1ccc(NC(=O)Nc2cnccn2)cc1	none (no result: BaF3 tox, APP transl inh, Ba/F3 V617F tox)
CS(=O)(=O)c1ccc(-c2cccc(NC(=O)c3ccco3)c2)nn1	none (no result: KLF5 inh, BaF3 tox, APP transl inh, IEC-6 cytotox, Ba/F3 V617F tox)
COc1ccc(/C=N/NC(=O)CCn2cnc(-c3ccccc3)c2-c2ccccc2)cc1	APP transl inh 89, IEC-6 cytotox 40, aSyn UTR inh inconclusive, Ba/F3 V617F tox 47 | BaF3 tox 2 62 | JAK2V617F conf 94
O=C(/C=C/c1ccc(O)c(O)c1)c1ccc(S(=O)(=O)N2CCCCCC2)cc1	Ba/F3 V617F tox 44 | BaF3 tox 2 inactive | JAK2V617F conf 85
